Experimental data: PubChem BioAssay AID624296 (National Center for Advancing Translational Sciences (NCATS), 2012)
Among all 350,000 compounds or so, about 9,900 (2.8%) were called active. About 15% were inconclusive and are not listed. The list comes from a sample in which actives are over-represented; it also holds similar structures and randomly drawn compounds. A number with no mark means an inactive call. Calls come from the whole dose curve; as a rule, active = well fitted activation curve with a large enough effect; inconclusive = small, poorly fitted or top-dose-only effect; inactive = no such curve, though single readings can be large or run the other way.

Test: A quantitative high throughput screen for small molecules that induce DNA re-replication in MCF 10a normal breast cells. For activity, positive = re-replication: % of control where 0% means no effect. Note: nearly all actives have a fitted effect of over 50% in size.
Conditions: MCF 10A DNA re-replication, Hoechst nuclear intensity, 48 h; series mostly up to 46.1 µM; activity, positive = re-replication: at the top concentration
Text: H Molecular Libraries Probe Production Network [MLPCN]
NIH Chemical Genomics Center [NCGC]
Assay Provider: Melvin DePamphilis, NICHD, NIH
Eukaryotic cells normally restrict genome duplication to once per cell division. When this process is aberrant, DNA re-replication occurs when cells reinitiate DNA replication before the first round of replication is complete. DNA re-replication induces the DNA damage response, arrests cell proliferation, and triggers apoptosis. The cell cycle components cyclin A, Cdt-1, Cdc6 and geminin are critical regulators of this process and their misregulation results in DNA re-replication in normal and cancer cells. To identify compounds that induce re-replication in normal cells, an image-based assay was used to measure DNA content of nuclei, as detected by the fluorescent DNA binding dye, Hoechst. Cell nuclei were imaged by a fluorescence scanning plate imager and compounds that induce DNA re-replication were identified by the increase of nuclei with elevated fluorescence intensity
For screening, 250 cells in 5 uL/well were dispensed into black clear 1536-well plates (Aurora) using a solenoid-based dispenser. Following transfer of 23 nL compound or DMSO vehicle by a pin tool, the plates were incubated 48 hr at 37 C and 5% CO2. After addition of 1 uL/well Hoescht stain, the plates were incubated 40 min at 37 C, 5% CO2 and total intensity of fluorescent objects (nuclei) were enumerated by an Acumen Explorer Ex3 (TTP LabTech) fluorescence scanning plate imager (405 nm excitation, 500-530 nm emission).
Keywords: NIH Roadmap, MLPCN, MLI, MLSMR, qHTS, NCGC, DNA replication, cancer
Potency is the fitted concentration of half-maximal effect.

| Structure (SMILES) | activity, positive = re-replication [%] | Potency |
| --- | --- | --- |
| CCOC(=O)C1CCCN(C(=O)C2CCN(S(=O)(=O)c3ccc(Cl)c(C(F)(F)F)c3)CC2)C1 (stereo not given) | 4.77 | – |
| CC(=O)c1ccc(N2CCN(C(=O)c3ccc(Cl)c(S(=O)(=O)NC4CC4)c3)CC2)c(F)c1 | 13.4 | – |
| COc1ccccc1NS(=O)(=O)c1ccc(C)c(C(=O)NNC(=O)c2csc(N3CCOCC3)n2)c1 | 10.5 | – |
| CCOC(=O)c1sc(NC(=O)CSc2nnc(-c3ccco3)o2)c(C(=O)OCC)c1C | -3 | – |
| CCCNC(=S)NC1CC2CCCC(C1)N2CC(C)C (stereo not given) | – | 14.6 µM (active) |
| C=C1CCC(N(O)c2cc(C)on2)C(=C)CCC2C1CC2(C)C (stereo not given) | 12.3 | – |
| Cc1cccn2c(=O)c3cc(C(=O)NC4CCCCC4)sc3nc12 | 1.95 | – |
| COc1ccc(-c2cc3ccc(OCc4nn[nH]n4)cc3oc2=O)cc1 | 2.51 | – |
| Cc1cc(NC(C)C)n2c(nc3ccccc32)c1C#N | 0.0869 | – |
| O=C(COC(=O)c1cc[n+]([O-])cc1)Nc1ccc(Cl)c(C(F)(F)F)c1 | 23.8 | – |
| O=C(CC(O)(C(F)(F)F)C(F)(F)F)Nc1ccc(Cl)c(Cl)c1 | – | 5.8 µM (active) |
| CCOc1ccc(/C=C(/C#N)c2nnc(N3CCOCC3)n2-c2ccccc2)cc1OC | -7.13 | – |
| Cc1ccc(-c2nn(-c3ccccc3)cc2/C=C/C(=O)Nc2cccc(S(N)(=O)=O)c2)cc1 | – | 13 µM (active) |
| COc1ccccc1-c1sc2ccccc2c1-c1ccc(C(C)=O)cc1 | 96.3 | – |
| CCCCn1c(=O)c(C(C)=O)c(O)c2ccccc21 | 5.82 | – |
| CC(C)(C)OC(=O)C[C@@H]1C/C=C\C[C@@H](CC(=O)N(CCO)Cc2ccccc2)C(=O)N[C@H](Cc2ccccc2)COC1=O | – | 20.6 µM (active) |
| S=c1[nH]c(-c2cccs2)cn1-c1ccccc1 | -13.1 | – |
| OC(c1nc2ccc(F)cc2[nH]1)C(O)c1nc2ccc(F)cc2[nH]1 (stereo not given) | -16.9 | – |
| CCN(C[C@H]1N[C@@](CC)(C(=O)OC)[C@H]2C(=O)N(Cc3ccccc3)C(=O)[C@@H]12)S(=O)(=O)c1ccc(C(F)(F)F)cc1 | -4.29 | – |
| N#CC(Cc1cc2ccccc2n1S(=O)(=O)c1ccccc1)OCc1ccccc1 (stereo not given) | -1.6 | – |
| Cc1ccc(S(=O)(=O)N2CCCCC2)cc1NC(=O)[C@@H]1CCCN1C(=O)c1cccs1 | -5.26 | – |
| Cc1nnc(NC(=O)Nc2ccc(Cl)c(Cl)c2)s1 | 0.674 | – |

| Structure (SMILES) | activity, positive = re-replication [%] | Potency |
| --- | --- | --- |
| Cc1cc(NC(=O)CSc2nc3ccccc3n2CC(C)C)no1 | -1.34 | – |
| O=C(CN1C(=O)NC2(CCCCCCC2)C1=O)NCc1ccc(F)cc1 | 15.7 | – |
| CC(=O)n1cc([C@@H]2C=C(C(=O)N3CCN(Cc4ccc5c(c4)OCO5)CC3)O[C@H](OCc3ccc(CO)cc3)C2)c2ccccc21 | – | 13 µM (active) |
| NCCN1CCN2C(=O)CN(C(=O)c3ccccc3)CC12 (stereo not given) | 0.947 | – |
| O=C(OCc1ccc(Br)cc1)c1cccc(-c2nnc(-c3ccccc3)o2)c1 | 4 | – |
| COc1ccc(S(=O)(=O)N2CCOC2CNC(=O)C(=O)NCc2ccncc2)cc1OC (stereo not given) | 0.949 | – |
| C[C@H](O)[C@@H]1C(=O)N2CCc3ccc(N4CCOCC4)cc3[C@@H]2C[C@@H]1N(C)C(=O)C(C)(C)C | -15.5 | – |
| COc1ccc(Cl)cc1NC(=O)COC(=O)c1ccc(Br)o1 | 11.8 | – |
| Cc1cc(C)c(C=NNc2nc3c([nH]2)c(=O)n(C)c(=O)n3C)c(C)c1 | -1.32 | – |
| COc1ccc(OC)c(NC(=O)c2sc3nc(C)cc(C)c3c2N)c1 | – | 11.6 µM (active) |
| Cc1noc(C)c1S(=O)(=O)N(C)C[C@H]1Oc2ccc(NC(=O)C3CCCCC3)cc2C(=O)N([C@H](C)CO)C[C@@H]1C | 26.5 | – |
| Cc1ccccc1SCC(=O)OCC(=O)N1CC(=O)Nc2ccccc21 | -1.01 | – |
| CSc1c(SCc2ccccc2)cnn(Cc2ccccc2)c1=O | – | 18.4 µM (active) |
| O=C1OC(Cc2ccccc2)C(c2ccccc2)C1=O (stereo not given) | 11.9 | – |
| Cc1ccc(N(CC(=O)Nc2cccc(N(C)S(C)(=O)=O)c2)S(C)(=O)=O)cc1 | -6.44 | – |
| O=C(Nc1ccc2ccccc2c1)Nc1ccc2snnc2c1 | – | 5.8 µM (active) |
| Cc1ccc(S(=O)(=O)NCC(=O)NNC(=O)c2ccc(Br)cc2)cc1C | 5.77 | – |
| COc1ccc(NC(=O)/C(C#N)=C\c2cc(OC)c(OCc3ccc(C(=O)O)cc3)cc2Br)cc1 | – | 16.4 µM (active) |
| Cc1ccc(S(=O)(=O)C2(S(=O)(=O)c3ccc(C)cc3)CCCC2)cc1 | – | 8.2 µM (active) |
| Cc1ccc(C(=O)/C=C/c2c(C)nn(-c3ccccc3)c2Cl)cc1 | – | 16.4 µM (active) |
| CC(NC(=O)CN(C)S(=O)(=O)c1ccc(F)cc1)C1CC2CCC1C2 (stereo not given) | 5.27 | – |
| COc1ccc(C(=O)N(C)Cc2ccc(OC)c(OC)c2OC)cc1S(=O)(=O)N1CCOCC1 | -7.11 | – |

| Structure (SMILES) | activity, positive = re-replication [%] | Potency |
| --- | --- | --- |
| COc1ccc(NS(=O)(=O)c2ccc(N3CCOCC3)c(NC(=O)/C=C/C(=O)O)c2)cc1 | -2.55 | – |
| COc1ccc(-c2n[nH]c(C)c2-c2ccc(OC)c(OC)c2)c(O)c1 | – | 16.4 µM (active) |
| CC(=O)N(C1=C(Cl)C(=O)c2ccccc2C1=O)c1ccc(C(=O)O)cc1 | – | 5.8 µM (active) |
| CC1CC(C)CN(CC(=O)N2c3ccccc3CCc3ccccc32)C1 (stereo not given) | 14.8 | – |
| Cc1nc2ccccc2c(C(=O)O)c1-c1ccccn1 | 0.373 | – |
| OCC(CO)(CO)NCc1ccc(-c2ccccc2)cc1 | 4.25 | – |
| COc1ccc(S(=O)(=O)N2CCCCCC2)cc1NC(=O)Cc1ccc(OC)c(OC)c1 | 3.06 | – |
| NC(=O)NCCCC(=O)O | 2.9 | – |
| Cn1c(=O)c2c(ncn2CCc2ccccc2)n(C)c1=O | 0.307 | – |
| CCC(C)C(N=C1NS(=O)(=O)c2ccccc21)C(=O)N1CCC(C)CC1 (stereo not given) | 11.9 | – |
| CN(C(=O)Cn1nnc(-c2ccc(F)cc2)n1)C1CCS(=O)(=O)C1 (stereo not given) | 10.4 | – |
| N#Cc1cccc(NC(=O)C2CCCN(C(=O)c3ccc(Cl)cc3)C2)c1 (stereo not given) | -3.89 | – |
| CCOCCn1[nH]c2ccccc2c1=O | 13.8 | – |
| Cc1cccn2c(=O)c(/C=C(\C#N)C(N)=O)c(N3CCCCCC3)nc12 | -9.87 | – |
| CCN(CC(=O)Nc1ccccc1OC)C(=O)CC1CC2CCC1C2 (stereo not given) | -1.06 | – |
| CC(C)Cn1c(SCC(=O)Nc2ccc(Cl)cc2F)nc(O)cc1=O | 4.29 | – |
| Cn1nccc1C(=O)NC1CCCc2c1cnn2-c1ccccc1F (stereo not given) | 10.6 | – |
| CC(=O)Nc1ccc(C(=O)Nc2cc(S(=O)(=O)N3CCOCC3)ccc2N2CCOCC2)cc1 | -7.14 | – |
| CCn1c(=O)c(C(=O)NCc2ccc3c(c2)OCO3)c(O)c2ccccc21 | -0.432 | – |
| O=S(=O)(NCc1ccccn1)c1ccc(F)cc1 | -2.88 | – |
| COc1cc(/C=C(\C#N)c2nc3ccccc3[nH]2)ccc1O | 19.5 | – |
